# Experimental data taken from PubChem BioAssay AID1376 (SRMLSC, 2008).
# Several values for one entry are separate records, joined by “and”; a condition that tells them apart may be missing. Identical values can stand only once. The whole screen tested about 220,000 compounds, of which about 530 (0.24%) were called active. Cut-off read from the data, not from the text of the source: active = inhibition above about 13%; inconclusive = no clear call, values can overlap the other calls; inactive = below that. Only a selection was taken, and actives are over-represented in it overall. Potency and affinity values are given separately.
# Biological target: Bifunctional protein GlmU (Mycobacterium tuberculosis (strain ATCC 25618 / H37Rv)) (UniProt P9WMN3)
# Sequence (P9WMN3 whole entry, looked up): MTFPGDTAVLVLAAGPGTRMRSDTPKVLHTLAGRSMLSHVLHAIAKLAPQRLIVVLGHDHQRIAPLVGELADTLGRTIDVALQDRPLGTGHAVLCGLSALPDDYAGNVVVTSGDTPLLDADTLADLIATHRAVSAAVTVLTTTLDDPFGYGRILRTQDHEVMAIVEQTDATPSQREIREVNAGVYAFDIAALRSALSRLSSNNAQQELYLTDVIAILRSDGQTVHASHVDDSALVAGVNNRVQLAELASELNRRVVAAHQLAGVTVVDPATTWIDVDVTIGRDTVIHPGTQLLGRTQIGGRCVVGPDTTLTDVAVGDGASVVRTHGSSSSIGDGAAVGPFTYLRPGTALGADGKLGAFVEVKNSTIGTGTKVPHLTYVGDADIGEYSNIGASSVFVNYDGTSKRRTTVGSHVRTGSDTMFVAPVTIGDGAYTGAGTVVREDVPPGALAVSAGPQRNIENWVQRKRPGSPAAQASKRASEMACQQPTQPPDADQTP
# Test: inhibition of mycobacterial GlmU enzyme – biochemical, glucosamine-1-phosphate acetyltransferase (AID 1376);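 note: 0% = complete reaction with vehicle and 100% = reaction without substrate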
# Conditions: M. tuberculosis GlmU acetyltransferase enzyme assay; active compounds read high;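 tested at 30 µM in the primary screen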
row,SMILES,inhibition
1,CCCN1C(=O)c2cc(C(=O)Nc3ccccc3C)ccc2C1Nc1ccccc1C (stereo not drawn),12.9% (active)
2,CCOC(=O)N1CCN(C(=O)CN(c2ccc(OCc3ccccc3)cc2)S(C)(=O)=O)CC1,4.38% (inactive)
3,CC(C)C1Nc2c(O)cc(Cl)c([N+](=O)[O-])c2C2C=CCC21 (stereo not drawn),4.55% (inactive)
4,Cc1nc(NC(=O)COc2ccccc2)sc1C(=O)Nc1ccccc1,6.13% (inactive)
5,O=C(O)c1cc2nccc(-c3ccco3)n2n1,3.14% (inactive)
6,CCN1C(=O)CC(N2CCOCC2)C1=O (stereo not drawn),-3.77% (inactive)
7,Cc1ccc(C)c(/C(O)=C2\C(=O)C(=O)N(CCCn3ccnc3)C2c2ccncc2)c1 (stereo not drawn),-3.1% (inactive)
8,O=C(O)Cn1nc(-c2ccc(F)cc2)oc1=O,-1.78% (inactive)
9,O=c1cc(O)c2c(=O)n(-c3ccccc3)c3c(c2o1)CCCCCC3,0.45% (inactive)
10,O=c1/c(=C/c2ccccn2)sc2nc3ccccc3n12,3.31% (inactive)
11,Cc1coc(NC(=O)CSc2nc(-c3ccncc3)cc(C(F)(F)F)c2C#N)n1,-2.15% (inactive)
12,O=C1CSC(=S)N1/N=C/c1ccc(O)c([N+](=O)[O-])c1,55.6% (active)
13,Oc1ccc(N=Nc2c(O)ccc3ccccc23)cc1,0.98% (inactive)
14,COc1ccc(C2C(C(C)=O)=C(O)C(=O)N2c2cccnc2)c(OC)c1 (stereo not drawn),12.9% (active)
15,CCn1c(CSc2nc3ccccc3s2)nnc1SCC(N)=O,1.32% (inactive)
16,O=C(CN(Cc1cccs1)C(=O)CNS(=O)(=O)c1ccc(F)cc1)NCC1CCCO1 (stereo not drawn),3.23% (inactive)
17,Cc1ccc(OCC(=O)N2CCOCC2)c([N+](=O)[O-])n1,-0.37% (inactive)
18,Cc1cc([N+](=O)[O-])nn1CCCC(=O)Nc1c(C)n(C)n(-c2ccccc2)c1=O,-7.37% (inactive)
19,O=C1C(Cl)=C(Nc2ccccc2O)C(=O)N1c1ccccc1,42.6% (active)
20,CSc1ncccc1C(=O)OCC(=O)NC1CCS(=O)(=O)C1 (stereo not drawn),3.34% (inactive)
21,COc1ccc2nc(C)cc(SCC(=O)OC(C)C)c2c1,-3.07% (inactive)
22,COc1ccc(N2CC(C(=O)Nc3ccc4c(c3)OCO4)CC2=O)cc1 (stereo not drawn),-2.39% (inactive)
23,NS(=O)(=O)c1cccc(NC(=O)CN2CCc3ccccc32)c1,-0.92% (inactive)
24,CC(=O)c1ccc2c(c1)C1C=CCC1C(c1ccc(S(=O)(=O)N3CCOCC3)cc1)N2 (stereo not drawn),0.66% (inactive)

row,SMILES,inhibition
1,O=C1CC(NCc2ccccc2)C(=O)N1c1ccc(F)cc1 (stereo not drawn),-3.58% (inactive)
2,O=C(c1ccc(O)cc1)c1ccc(C(=O)O)c(C(=O)O)c1,12.8% (active)
3,CNC(=O)COC(=O)c1cc2c(s1)CCCC2,-3.54% (inactive)
4,Cc1cccc(NC(=O)CN2C(=O)S/C(=C\c3ccc(O)c([N+](=O)[O-])c3)C2=O)c1,3.95% (inactive)
5,CCC(=O)Nc1cccc(C2=NOC3(C2)C[C@@H](C(N)=O)N(C(=O)C(c2ccccc2)c2ccccc2)C3)c1 (stereo partly drawn),7.01% (inactive)
6,CCS(=O)(=O)c1c([N+](=O)[O-])ncn1C,5.34% (inactive)
7,NC(=S)n1[nH]c(-c2ccc([N+](=O)[O-])cc2)c(N=Nc2ccccc2[N+](=O)[O-])c1=O,-2.18% (inactive)
8,COc1c(C)cc(S(=O)(=O)NC2CC(C)(C)NC(C)(C)C2)c(C)c1C,-0.79% (inactive)
9,O=C(Cn1ccc([N+](=O)[O-])n1)N1CCCCCC1,-1.9% (inactive)
10,Cc1ccc(C)n1-c1ccc(C(=O)O)cc1,11.1% (inactive)
11,COc1ccc(-c2noc(C3CCCN(S(=O)(=O)c4cccc(Cl)c4C)C3)n2)cc1OC (stereo not drawn),1.44% (inactive)
12,Cc1cc2nccc(-c3ccco3)n2n1,13.6% (active)
13,COc1ccc(Br)cc1S(=O)(=O)N1CCCC1,14.1% (active)
14,Cc1c2cc(O)c(=O)cc-2oc2cc(O)c(O)cc12,27.1% (active)
15,O=C(CNC(=O)c1ccc2c(c1)OCCO2)N/N=C/c1ccco1,-1.55% (inactive)
16,COc1ccc(NCN2C(=O)CCC2=O)cc1,13.4% (active)
17,CC(=O)N1N=C(c2cccs2)CC1c1cccs1 (stereo not drawn),-7.39% (inactive)
18,CC(C)S(=O)(=O)C1=NSC2=NC(=O)/C(=C\c3ccc(-c4ccccc4)o3)C(=N)N21,4.83% (inactive)
19,C#Cc1ccc([C@H]2C=C(C(=O)NC3CC3)O[C@@H](OCC)[C@@H]2CCCO)cc1,3.19% (inactive)
20,O=C(O)c1cc(O)c2c(c1)C(=O)c1cc(O)cc(O)c1C2=O,13.3% (active)
21,CCCN(Cc1cc2ccccc2[nH]c1=O)C(=O)c1cccc([N+](=O)[O-])c1,-2.01% (inactive)
22,CCC(=O)N(Cc1cc2cc(C)c(C)cc2[nH]c1=O)C1CCCCC1,-7.37% (inactive)
23,CCN1CCN(c2cc3c(nn2)Oc2ccccc2N3C)CC1,0.59% (inactive)
24,CCCC(=O)Nc1c(C)nn(C(=O)CCC)c1C,9.51% (inactive)

row,SMILES,inhibition
1,O=C(O[C@@H]1OC2COC(=O)c3cc(O)c(O)c(O)c3-c3c(cc(O)c(O)c3O)C(=O)O[C@@H]([C@H]1O)[C@@H]2O)c1cc(O)c(O)c(O)c1,30.4% (inactive)
2,COc1ccc(C=C2C(=O)c3ccccc3C2=O)cc1O,9.53% (inactive)
3,COc1cccc(NS(=O)(=O)c2ccc3c(c2)C2C=CCC2C(c2ccc(C(=O)O)cc2)N3)c1 (stereo not drawn),13.1% (active)
4,Cc1cc2ccccc2c(=O)n1CC(=O)NCC(=O)N1CCN(c2ccccc2F)CC1,-1.95% (inactive)
5,Cc1cc(Br)ccc1SCC(=O)OCC(=O)Nc1ncc(C(F)(F)F)cc1Cl,1.65% (inactive)
6,CC(=O)Oc1ccccc1N(C(C)=O)S(=O)(=O)c1cccc([N+](=O)[O-])c1,2.75% (inactive)
7,Cn1c(-c2ccc(Br)cc2)cnc1NCc1cccnc1,-2.36% (inactive)
8,CC1CCc2sc(C(=O)OCC(=O)NCc3ccccc3)cc2C1 (stereo not drawn),-4.45% (inactive)
9,O=C(c1ccccc1)c1ccccc1C(=O)N1CCN(C(=O)c2ccccc2)CC1,-3.19% (inactive)
10,Cc1c(Cl)cc(-n2cnnn2)cc1[N+](=O)[O-],0.95% (inactive)
11,N#Cc1c(Nc2ccc(Cl)cc2)s[nH]c1=O,4.63% (inactive)
12,O=C(CCC(=O)c1cccs1)Nc1nnc(C2CC2)s1,2.51% (inactive)
13,COc1ccc(NC(=O)CCS(=O)(=O)c2ccc3c(c2)CCCN3C(C)=O)cc1,0.16% (inactive)
14,Cc1cc2nc(=O)c(/C=C3\C=Nc4ccccc43)c(N)n2o1,-5.38% (inactive)
15,Cc1nnsc1C(=O)Nc1ccc(Cl)cc1,5.53% (inactive)
16,COc1ccc(OCc2cccc(C(=O)O)c2)cc1,-3.31% (inactive)
17,C[C@@H]1Cc2c(O)c(O)cc(O)c2C(=O)O1,-2.99% (inactive)
18,COc1ccc(Nc2ccc(Cl)cc2)c(C(=O)O)c1,11.1% (inactive)
19,COc1cc2c(C#N)c(N3CCCCC3)nc(N)c2c(N)n1,-2.38% (inactive)
20,CCCCn1c(SCC(=O)NCc2ccco2)nc2ccc(N3CCOCC3)cc2c1=O,5.76% (inactive)
21,COC(C(=O)NCc1ccc(C)cc1)c1ccccc1 (stereo not drawn),-0.55% (inactive)
22,O=C(NCCC1CC1(Cl)Cl)Nc1ccccc1 (stereo not drawn),2.82% (inactive)
23,COc1ccccc1NC(=O)N1CCC(c2nnc(SCC(N)=O)n2C)CC1,5.75% (inactive)
24,Cc1ccc(C2C3=C(Nc4[nH]n(-c5ccccc5)c(=O)c42)c2ccccc2C3=O)cc1 (stereo not drawn),8.68% (inactive)

row,SMILES,inhibition
1,CC(C)(Oc1ccc(CCNC(=O)c2ccc(-c3ccc(Cl)cc3)o2)cc1)C(=O)O,8.95% (inactive)
2,O=C(O)CSc1nc2ccccc2s1,-6.75% (inactive) and -0.54% (inactive)
3,O=[N+]([O-])c1ccc2nccn2c1,2.74% (inactive)
4,Cc1ccccc1-n1c(-c2ccoc2C)n[nH]c1=S,5.31% (inactive)
5,CC(O)CCC(=O)NNC(=S)Nc1ccccc1 (stereo not drawn),2.51% (inactive)
6,Nc1nc(=S)c2ncn(C3OC(CO)C(O)C3O)c2[nH]1 (stereo not drawn),20.9% (active)
7,NNC(=O)COc1ccc(-c2n[nH]c(C(F)(F)F)c2-c2ccc(Br)cc2)c(O)c1,-2.65% (inactive)
8,COc1cc(/C=C2\SC(c3ccc(C)cc3)=NC2=O)cc(OC)c1O,5.86% (inactive)
9,Oc1cccc(/C=N/NC(=S)Nc2cccnc2)c1O,5.05% (inactive)
10,O=C(O)c1ccc(N=Nc2c(O)[nH]c3cc(Cl)ccc23)cc1,11% (inactive)
11,CN(C)S(=O)(=O)c1ccc(C(=O)N2CCOCC2)cc1,9.61% (inactive)
12,O=C1NC(CCc2ccccc2)C(=O)N1Cc1ccccc1Cl (stereo not drawn),-2.29% (inactive)
13,COc1ccc(C(=O)NC(=S)Nc2ccc(N3CCCC3)cc2)cc1,-3.46% (inactive)
14,CCN(CCNC(=O)Cn1cc2c(n1)CCCC2)c1ccccc1,-0.86% (inactive)
15,Cc1csc(NC(=O)c2sc3nc(-c4cccs4)ccc3c2N)n1,0.71% (inactive)
16,NC(=O)CSc1nnc(Cn2cnc3ccccc32)o1,-3.79% (inactive)
17,Cc1ccc(C(=O)Nc2ccc(O)cc2C(=O)O)cc1C,1.76% (inactive)
18,CCOC(=O)C1=C2NC(=O)c3ccccc3N2C(=O)C1,13.7% (active)
19,CCCCC(CC)C1OCC(CN2CCCCC2)O1 (stereo not drawn),7.5% (inactive)
20,Cc1ccc(SCc2cc(=O)[nH]c(N3CCN(C)CC3)n2)cc1,2.83% (inactive)
21,O=C1N=c2ccccc2=C1c1sc(=S)n(NC(=O)c2cccc(O)c2)c1O,-0.24% (inactive)
